In PubChem BioAssay (NCI):
Values joined by “and” are separate entries in the source; they are usually repeats but may differ in a detail not shown here. Identical values can stand only once. The panel holds about 83,000 compounds, 20% with a hit somewhere; the sample as a whole holds those more often.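 Compound tested at a single concentration for 48 hours in 96-well plates; a percent growth value below 10 was scored as active.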 Values without a mark were called inactive. Active and inactive are the calls of the source.

Assays:
Assay in all cases: NCI-60 one-dose screen, 48 h (100 = growth as untreated, 0 = no growth, -100 = all killed)
Conditions in all cases: 10 µM unless noted
NCI-H23 lung = system: NCI-H23 lung
NCI-H226 lung = system: NCI-H226 lung
NCI-H322M lung = system: NCI-H322M lung
HOP-62 NSCLC = system: HOP-62 NSCLC
NCI-H460 lung = system: NCI-H460 lung
HOP-92 NSCLC = system: HOP-92 NSCLC
NCI-H522 lung = system: NCI-H522 lung
A549/ATCC NSCLC = system: A549/ATCC NSCLC
786-0 renal = system: 786-0 renal
COLO 205 colon = system: COLO 205 colon
DU-145 prostate = system: DU-145 prostate
K-562 leukemia = system: K-562 leukemia
MALME-3M melanoma = system: MALME-3M melanoma
MDA-MB-231 breast = system: MDA-MB-231 breast
RXF 393 renal = system: RXF 393 renal
SF-268 CNS = system: SF-268 CNS
SF-295 CNS = system: SF-295 CNS
SF-539 CNS = system: SF-539 CNS
UACC-257 melanoma = system: UACC-257 melanoma
M14 melanoma = system: M14 melanoma

Row | Compound | growth (NCI-H23 lung) | growth (NCI-H226 lung) | growth (NCI-H322M lung) | growth (HOP-62 NSCLC) | growth (NCI-H460 lung) | growth (HOP-92 NSCLC) | growth (NCI-H522 lung) | growth (A549/ATCC NSCLC) | growth (786-0 renal) | growth (COLO 205 colon) | growth (DU-145 prostate) | growth (K-562 leukemia) | growth (MALME-3M melanoma) | growth (MDA-MB-231 breast) | growth (RXF 393 renal) | growth (SF-268 CNS) | growth (SF-295 CNS) | growth (SF-539 CNS) | growth (UACC-257 melanoma) | growth (M14 melanoma)
1 | Cc1nc2sc(C(=O)Nc3cccc4ccccc34)c(N)c2cc1C(=O)/C=C/c1ccccc1 | 9.08% (active) | -59.4% (active) | 24% | -21.1% (active) | -34.2% (active) | 28.3% | -33.4% (active) | 12.9% | -55.5% (active) | -15% (active) | -3.16% (active) | 12% | 34% | -16.2% (active) | -87.2% (active) | 9.83% (active) | -30.7% (active) | -20.1% (active) | 68.9% | -15.3% (active)
2 | N#Cc1c(-c2cccc(F)c2)cc(-c2cccnc2)[nH]c1=O | 105% | 101% | 101% | 95.7% | 109% | 110% | 90.1% | 101% | 97.6% | 108% | 107% | 95.3% | 103% | 104% | 112% | 103% | 102% | 99.3% | 112% | 102%
3 | COc1ccc(-c2nc(Cl)c3c(C)nn(-c4ccc(F)cc4)c3n2)cc1 | 97.1% | 103% | 105% | 104% | 108% | 101% | 97.3% | 90.4% | 105% | 110% | 111% | 100% | 115% | 106% | 122% | 106% | 107% | 111% | 91.9% | 100%
4 | Cn1cc(-c2csc(-c3c[nH]c4ccc(F)cc34)n2)c2cnccc21 | 49.3% | 52% | 15.4% | -55.1% (active) | -54.3% (active) | -47% (active) | -78.5% (active) | 5.33% (active) | -94.5% (active) | -93.2% (active) | -19.6% (active) | -55.4% (active) | -94.9% (active) | -66.7% (active) | -90.8% (active) | -25.4% (active) | -75.4% (active) | -93.7% (active) | -68.6% (active) | -87% (active)
5 | O=C(NNc1ccccc1)c1ccccc1 | 98.2% and 95.8% | 93% and 105% | 66.8% | 99.1% and 47.3% | 85.1% | 102% and 95.2% | 48.1% | 72.5% and 64.1% | 86.1% and 64.6% | 95% and 65.3% | 98.1% and 71.3% | 18% and 19.8% | 99.2% | 70.6% and 53.6% | 123% | 78.9% and 58.7% | 64.5% | 95.1% and 96.7% | 56.8% and 81.2% | 53.9% and 38.5%
6 | Nc1n[nH]c2cccc(C#Cc3cccc(NC(=O)c4ccc(N5CCOCC5)c(C(F)(F)F)c4)c3)c12 | 13.5% | -0.121% (active) | 10.4% | 16.8% | 18.7% | -47.1% (active) | 9.42% (active) | 13% | -39.4% (active) | -18.2% (active) | 25.7% | 0.995% (active) | 11.2% | -22.3% (active) | -66% (active) | 23.4% | -36.9% (active) | -56% (active) | 17.6% | 3.69% (active)
7 | Cc1ccc(NC(=O)c2ccc(CN3CCN(C)CC3)cc2)cc1Nc1nccc(-c2cccnc2)n1 | 82.9% and 76.2% | 89.4% and 78.2% | 104% | 84.9% | 96.8% and 83.9% | 56.3% and 66.4% | 51.2% | 96.2% and 62.2% | 95% and 88.6% | 101% and 78.3% | 85.6% and 88.2% | 2.02% (active) | 114% and 79.6% | 88.8% and 81.3% | 94.3% and 69.3% | 104% and 74.5% | 84.9% and 66.4% | 75.5% and 38.2% | 97.2% and 29.6% | 113% and 82.7%
